# Assay outcomes as filed in PubChem.
# Gal4-VP16 FLuc: Gal4-VP16 reporter inhibition counter-screen | Drosophila S2 Gal4-VP16 UAS-luciferase, luminescence, 20 h | Potency, µM (top dose mostly 53.6 µM), for inactives: at the highest dose activity, negative = inhibition, hits mostly inhibitors | 310,000 compounds, 3.5% hits;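 further: Gal4-VP16 expression switched on by copper sulfate through the metallothionein promoter; nearly all actives have a fitted effect of over 50% in size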
# ELG1 DNA repair: inhibitors of ELG1-dependent DNA repair in HEK293T cells; AID 504467; Potency, µM (top dose mostly 46.1 µM), inactives show at the highest dose activity change, negative = inhibition, hits mostly inhibitors; HEK293T ELG1-luciferase reporter, luminescence, 16 h; DNA damage induced by 5-fluorouridine; 330,000 compounds, 2.3% hits; further: nearly all actives have a fitted effect of over 55% in size
#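 Step one: seed 2,000 cells per well. Step two: pin-transfer compound or DMSO alongside 5-fluorouridine. Step three: incubate 16 hr, 37 °C, 5% CO2. Step four: add ONE-Glo, wait 30 min, read luminescence.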
# TDP1 cell noCPT: qHTS for Inhibitors of human tyrosyl-DNA phosphodiesterase 1 (TDP1): qHTS in cells in absence of CPT; AID 686978, 2013; 420,000 compounds, 15% hits; Potency, µM (highest dose often 46.2 µM), without a hit: at the highest dose activity change, negative = growth inhibition, usual class: inhibitors; DT40 Tdp1-/- hTDP1 cells, no CPT, ATP luminescence, 48 h; further: nearly all actives have a fitted effect of over 55% in size
#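 Stably hTDP1-transfected Tdp1-null chicken DT40 cells were treated with library compounds minus camptothecin and grown for at least 48 hr at 37 °C, after which cellular ATP was quantified by luminescence.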
# ALOX12 inh: ALOX12 (human) lipoxygenase inhibition | purified 12hLO, xylenol orange hydroperoxide absorbance | Potency, µM (titrated, usually from 108 µM), for the others: top-dose activity change, negative = inhibition, most hits filed as inhibitors | 580,000 compounds, 1.1% hits
# Target sequence (P18054 whole entry, looked up): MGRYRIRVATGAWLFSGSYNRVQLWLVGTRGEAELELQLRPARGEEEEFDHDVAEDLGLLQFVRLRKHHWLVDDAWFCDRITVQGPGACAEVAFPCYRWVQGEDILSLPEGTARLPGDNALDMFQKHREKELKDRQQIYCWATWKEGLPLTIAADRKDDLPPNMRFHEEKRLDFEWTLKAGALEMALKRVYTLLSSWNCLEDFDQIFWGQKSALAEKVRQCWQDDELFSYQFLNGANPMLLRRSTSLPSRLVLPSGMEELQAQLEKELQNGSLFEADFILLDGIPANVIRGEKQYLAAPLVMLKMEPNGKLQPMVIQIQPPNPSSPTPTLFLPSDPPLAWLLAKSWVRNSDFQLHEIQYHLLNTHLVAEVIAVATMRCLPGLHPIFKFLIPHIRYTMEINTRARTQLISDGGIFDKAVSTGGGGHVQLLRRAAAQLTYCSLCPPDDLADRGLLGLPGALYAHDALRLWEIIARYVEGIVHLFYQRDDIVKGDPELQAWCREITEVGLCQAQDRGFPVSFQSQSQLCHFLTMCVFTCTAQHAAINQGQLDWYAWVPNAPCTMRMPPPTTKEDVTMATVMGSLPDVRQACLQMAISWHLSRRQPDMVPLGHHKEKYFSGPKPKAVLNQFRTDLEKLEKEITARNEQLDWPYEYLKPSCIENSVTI
#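 Purified human 12hLO (150 nM final) in 25 mM Hepes, 0.01% Triton X-100, pH 7.0 was preincubated 15 min at room temperature with compound. Then 40 uM arachidonic acid was added, 30 min. Hydroperoxide was read by Fe-XO absorbance ratio 573/405 nm.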
# DT40 TDP1 CPT: DT40-hTDP1 cell growth loss with CPT; chicken DT40 Tdp1-/-;hTDP1 cells + 20 nM CPT, ATP luminescence, 48 h; Potency, µM (highest dose often 46.2 µM), inactives show at the highest dose activity change, negative = growth inhibition, hits mostly inhibitors; 420,000 compounds, 12% hits; further: nearly all actives have a fitted effect of over 55% in size
#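 Chicken DT40 Tdp1-/- cells complemented with human TDP1, 400 cells/well, exposed to compounds plus 20 nM camptothecin for at least 48 h at 37 C; viability read as ATP content by CellTiter-Glo luminescence.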
# RORg inh: blocks mouse ROR gamma transcriptional activity. P51450. Drosophila S2 Gal4-RORgamma UAS-luciferase reporter, 20 h. Potency, µM (series often up to 53.6 µM), for the others: at the top dose activity change, negative = inhibition, usual class: inhibitors. 310,000 compounds, 5.4% hits. AID 2551; further: nearly all actives have a fitted effect of over 60% in size
#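 Luciferase reporter read in Schneider cells carrying Gal4-RORγ (mouse) and UAS-Photinus luciferase; cells given compound 1 h before 700 uM copper sulfate induction, then incubated 20 h at ambient temperature.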
# The depositor's hits bear a star; ? = inconclusive; . = no result shown; [ ] = dose if it differs, or a comment. Sampled rows, rich in hits. Any-hit rate of the full collection: about 15%. The call rests on the fitted dose curve; in most records, active means well fitted curve in the direction sought with a large enough effect; inconclusive means small, poorly fitted or top-dose-only effect, or another doubt; inactive means no such curve, though single readings can be large; an effect the other way counts as inactive or inconclusive. On the % scale 0 is the no-effect control and ±100 the full control effect; potency means the concentration at half of the fitted maximal effect.
SMILES,Gal4-VP16 FLuc,ELG1 DNA repair,TDP1 cell noCPT,ALOX12 inh,DT40 TDP1 CPT,RORg inh
COC(=O)[C@]12CCCCC=C1N(Cc1ccc3c(c1)OCO3)C(=O)[C@H](CC(=O)N1CCC(c3ccccc3)CC1)C2,.,.,18µM*,-4%,?,.
CC(C)(C)n1nnnc1C(c1ccc(C#N)cc1)N1CCCC2(CCCCC2)C1 (stereo not drawn),-8%,-1%,23µM*,13%,21µM*,-7%
Clc1cccc(OCCOCCN2CCNCC2)c1Cl,.,.,23µM*,?,-18%,.
CN(Cc1ccccc1NC(=O)c1ccccc1C(F)(F)F)C1CCCCC1,.,.,.,9%,.,.
COCCCNc1nc(SCc2ccccc2)nc2sc3c(c12)CCC3,-19%,?,21µM*,0%,?,11µM*
COc1ccc2cc(-c3[nH]ncc3CN3CCCN(c4ccccc4)CC3)ccc2c1,1%,11%,?,-24%,23µM*,-16%
COC(=O)c1cccc2c1NC(=O)C2=O,4%,5%,21µM*,4%,-3%,2%
C=CCn1c(-c2cccnc2)n[nH]c1=S,-9%,15%,1%,-22%,0%,13%
COc1ccc(Br)c(C(=O)Oc2ccccc2OC)c1,.,.,.,11%,.,.
Brc1cnc2nc(SCc3nc4ccccc4[nH]3)[nH]c2c1,-6%,0%,-47%,-14%,-28%,-42%
CC1(C)C(=O)N(CCN2CCC(C(=O)c3ccc(F)cc3)CC2)c2ccccc21,.,?,15µM*,-26%[57.4 µM],13µM*,.
CCN1C(=O)/C(=C\c2nc3ccccc3c(=O)n2CC)c2ccccc21,5%,?,29µM*,-15%,16µM*,-14%
CC1=C/C(=N/NC(=S)Nc2ccccc2C(F)(F)F)CC1,.,.,.,9%,.,.
Cc1ccccc1Nc1nc(N)c2ccccc2n1,?,?,?,-2%,?,?
COc1ccc2[nH]cc(C(C(=O)O)N3CCN(CC(=O)N(C)C)CC3)c2c1 (stereo not drawn),.,.,.,15%,.,.
Cc1cc(C)nc(/N=C(\N)Nc2ccc(CC(=O)OC(C)C)cc2)n1,?,-3%,3.3µM*,15%,?,?
CN(C)c1nc(OCCNC(=O)COc2ccccc2Cl)nc(N(C)C)n1,-12%,?,10µM*,0%,?,0%
CCN1C(=O)/C(=C\c2cccs2)C(C(=O)OC)=C1C,-3%,?,?,0%,1%,-30%
COc1ccc(/C=C/C(=O)OCCCC(c2ccc(F)cc2)c2ccc(F)cc2)cc1OC,.,.,.,-7%,.,.
CCCCc1ccc(NC(=S)NCc2cccnc2)cc1,?,6%,?,-6%,?,?
CCN(CC)C(=S)Nc1ccc(F)cc1,.,.,.,9%,.,.
COc1cc(NC(=O)c2ccno2)cc(C(=O)Nc2cccc(C(F)(F)F)c2)c1,8%,?,16µM*,-21%,?,-5%
O=C(Nc1ccc(Cl)cc1C(F)(F)F)c1cccc(Cl)c1Cl,.,.,.,-27%,.,.
Cc1ccc(Cl)cc1-n1c(SCC(=O)NCCC2=CCCCC2)nc2n[nH]c(C)c2c1=N,?,3%,-23%,-4%,?,?
Cc1ccc(NC(=O)c2cccc3c2C(=O)N(C2CCCCC2)C3)c(Cl)c1,-1%,-2%,-29%,.,18µM*,-2%
SMILES,Gal4-VP16 FLuc,ELG1 DNA repair,TDP1 cell noCPT,ALOX12 inh,DT40 TDP1 CPT,RORg inh
COc1ccc2[nH]c(C(=O)N3CCN4CCS(=O)(=O)N(C5CC5)C(=O)C4C3)cc2c1 (stereo not drawn),.,.,.,22µM*,.,.
Cc1cc2nc(/N=C(\N)NC(=O)N3c4ccccc4Sc4ccccc43)nc(C)c2cc1C,1%,-2%,15µM*,?,?,-3%
CN(C)c1nc(N(C)C)nc(N(C#N)CN2C(=O)c3ccccc3C2=O)n1,3%,25%,.,.,.,-15%
Cc1ccc(Cc2nc(-c3ccccn3)no2)cc1,-15%,?,-14%,3%,-11%,-54%
CCO[C@H]1CN(c2cc(C)nc(-c3ccccc3O)n2)C[C@@H]1O,.,.,.,63%,.,.
C=CCNC(=S)N/N=C1/CCC=C1CCCCC,.,.,.,35µM*,.,.
CCCCOc1cccc(C(=O)NNC(=S)NC2CCCCC2)c1,4%,?,16µM*,56%,?,?
CN(C)C[C@@H]1CN(C2CCOCC2)C[C@H]1NC(=O)C1CC=CCC1 (stereo partly drawn),.,.,.,97%,.,.
O=C(COc1ccccc1F)N1CCCc2ccccc21,0%,22%,-1%,-12%,-5%,1%
CCN(CC)c1ncnc2c1ncn2Cc1c(Cl)cccc1Cl,4%,?,?,?,?,?
CCc1cccc2c(C(=O)CSc3n[nH]c(C(C)C)n3)c[nH]c12,.,.,.,4%,.,.
N#Cc1cccc(NC(=O)c2cc(C3CCCCN3C(=O)CCCc3ccccc3)on2)c1 (stereo not drawn),.,.,?,?,23µM*,.
CCS(=O)(=O)c1ncc(Cl)c(C(=O)Nc2ccc(S(=O)(=O)N3CCCC(C)C3)cc2)n1 (stereo not drawn),3.5µM*,?,2.3µM*,-6%,0.92µM*,?
Cc1cccc2c1NC(=O)C2=O,.,.,-6%,-29%,?,.
COc1ccc(S(=O)(=O)Nc2cc3c(cc2NCc2ccccc2)n(C)c(=O)n3C)cc1OC,.,.,21µM*,?,?,.
CCOC(=O)n1c(SCC(N)=O)nc2ccccc21,-6%,19%,5%,-13%,1%,-2%
Nc1nc2ccccc2n1S(=O)(=O)c1ccc([N+](=O)[O-])cc1,.,.,21µM*,-3%,29µM*,.
COc1ccc(C)cc1NC(=O)N1CCC(Oc2ncccc2C(=O)N(C)C)C1 (stereo not drawn),.,.,.,24%,.,.
CNC(=O)[C@@H]1CN(S(C)(=O)=O)C[C@H]1COC,.,.,.,0%,.,.
COc1cccc(-c2nc(NCc3cccnc3)c3ccccc3n2)c1,-9%,.,-20%,-24%,-5%,-23%
CCc1cccc(NC(=O)Cn2nc3c(cc2=O)CCCC3)c1,.,.,.,20%,.,.
